Reference: the supplement of paper PMC9694430

Legend:
Test in all cases: thermal shift delta Tm vs DMSO control; higher = stronger stabilization (binding)
Details in all cases: 12.5 µM; protein concentration 2 µM
LOC_OS02G45750-cb003 = tested on: LOC_OS02G45750-cb003
Outline: (§1)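 Thermal shift values come from differential scanning fluorimetry on purified rice kinase domains made in E. coli, with melting temperatures obtained from Boltzmann fits. Samples of 19.5 μl held 2 μM kinase, 100 mM potassium phosphate pH 7.5, 150 mM NaCl, 10% glycerol, 5 × SYPRO Orange and compound in DMSO, and were heated from 25°C to 95°C at 0.05°C/s. Each shift is a triplicate mean relative to the DMSO-only protein sample.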

LOC_OS02G54510-cb004 = tested on: LOC_OS02G54510-cb004
Outline: as §1

LOC_OS03G04050-cb001 = tested on: LOC_OS03G04050-cb001
Outline: as §1

LOC_OS03G12390-cb001 = tested on: LOC_OS03G12390-cb001
Outline: as §1

LOC_OS03G27990-cb004 = tested on: LOC_OS03G27990-cb004
Outline: as §1

LOC_OS03G50450-cb001 = tested on: LOC_OS03G50450-cb001
Outline: as §1

LOC_OS03G50810-cb003 = tested on: LOC_OS03G50810-cb003
Outline: as §1

LOC_OS04G35114-cb001 = tested on: LOC_OS04G35114-cb001
Outline: as §1

LOC_OS04G38480-cb003 = tested on: T1, LOC_OS04G38480-cb003
T1 sequence (whole entry): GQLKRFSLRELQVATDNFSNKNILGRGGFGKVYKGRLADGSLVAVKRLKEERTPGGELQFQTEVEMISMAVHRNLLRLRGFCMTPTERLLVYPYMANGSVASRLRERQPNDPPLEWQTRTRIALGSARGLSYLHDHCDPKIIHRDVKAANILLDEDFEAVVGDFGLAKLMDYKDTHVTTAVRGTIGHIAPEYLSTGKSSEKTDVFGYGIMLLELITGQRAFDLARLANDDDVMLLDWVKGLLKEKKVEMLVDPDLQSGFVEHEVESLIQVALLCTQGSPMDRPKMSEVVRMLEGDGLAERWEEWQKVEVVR
Outline: as §1

LOC_OS04G41100-cb001 = tested on: T2, LOC_OS04G41100-cb001
T2 sequence (whole entry): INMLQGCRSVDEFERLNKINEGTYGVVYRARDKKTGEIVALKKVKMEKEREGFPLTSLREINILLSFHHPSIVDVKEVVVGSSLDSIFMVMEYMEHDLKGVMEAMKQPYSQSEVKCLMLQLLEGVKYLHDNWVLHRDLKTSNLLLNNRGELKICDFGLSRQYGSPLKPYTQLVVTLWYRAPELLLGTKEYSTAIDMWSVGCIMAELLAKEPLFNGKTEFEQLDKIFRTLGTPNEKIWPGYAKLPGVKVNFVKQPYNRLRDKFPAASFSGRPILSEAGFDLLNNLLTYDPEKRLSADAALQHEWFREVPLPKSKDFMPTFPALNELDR
Outline: as §1

LOC_OS04G57630-cb004 = tested on: LOC_OS04G57630-cb004
Outline: as §1

LOC_OS05G07850-cb002 = tested on: LOC_OS05G07850-cb002
Outline: as §1

LOC_OS05G16824-cb004 = tested on: LOC_OS05G16824-cb004
Outline: as §1

LOC_OS05G28520-cb001 = tested on: LOC_OS05G28520-cb001
Outline: as §1

LOC_OS05G30820-cb001 = tested on: LOC_OS05G30820-cb001
Outline: as §1

LOC_OS05G43570-cb004 = tested on: LOC_OS05G43570-cb004
Outline: as §1

LOC_OS06G16330-cb003 = tested on: LOC_OS06G16330-cb003
Sequence of LOC_OS06G16330-cb003 (as listed by the source): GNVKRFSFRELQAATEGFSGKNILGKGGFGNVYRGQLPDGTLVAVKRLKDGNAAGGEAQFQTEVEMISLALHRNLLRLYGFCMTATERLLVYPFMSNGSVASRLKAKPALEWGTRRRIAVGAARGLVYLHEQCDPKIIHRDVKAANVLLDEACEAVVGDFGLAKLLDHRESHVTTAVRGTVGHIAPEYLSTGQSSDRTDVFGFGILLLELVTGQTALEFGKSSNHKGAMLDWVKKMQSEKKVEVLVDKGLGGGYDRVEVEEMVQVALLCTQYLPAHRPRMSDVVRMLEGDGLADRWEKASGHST
Outline: as §1

LOC_OS06G22820-cb001 = tested on: T3, LOC_OS06G22820-cb001
T3 sequence (whole entry): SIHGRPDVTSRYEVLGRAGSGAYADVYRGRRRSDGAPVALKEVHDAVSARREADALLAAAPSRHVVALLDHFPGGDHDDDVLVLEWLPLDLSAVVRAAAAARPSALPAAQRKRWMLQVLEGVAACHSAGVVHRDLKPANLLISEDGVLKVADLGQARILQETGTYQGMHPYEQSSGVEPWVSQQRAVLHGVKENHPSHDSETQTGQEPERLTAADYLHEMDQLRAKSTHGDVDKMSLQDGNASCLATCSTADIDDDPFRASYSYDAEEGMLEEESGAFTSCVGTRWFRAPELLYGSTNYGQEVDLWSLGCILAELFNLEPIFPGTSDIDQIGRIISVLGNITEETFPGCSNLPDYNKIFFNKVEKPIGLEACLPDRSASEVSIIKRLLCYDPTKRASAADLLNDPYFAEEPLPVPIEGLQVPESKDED
Outline: as §1

LOC_OS07G06570-cb004 = tested on: LOC_OS07G06570-cb004
Outline: as §1

LOC_OS07G07230-cb001 = tested on: LOC_OS07G07230-cb001
Outline: as §1
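Also: purified Escherichia coli-expressed rice kinase domain construct.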

| Compound | thermal shift delta Tm (LOC_OS02G45750-cb003) | thermal shift delta Tm (LOC_OS02G54510-cb004) | thermal shift delta Tm (LOC_OS03G04050-cb001) | thermal shift delta Tm (LOC_OS03G12390-cb001) | thermal shift delta Tm (LOC_OS03G27990-cb004) | thermal shift delta Tm (LOC_OS03G50450-cb001) | thermal shift delta Tm (LOC_OS03G50810-cb003) | thermal shift delta Tm (LOC_OS04G35114-cb001) | thermal shift delta Tm (LOC_OS04G38480-cb003) | thermal shift delta Tm (LOC_OS04G41100-cb001) | thermal shift delta Tm (LOC_OS04G57630-cb004) | thermal shift delta Tm (LOC_OS05G07850-cb002) | thermal shift delta Tm (LOC_OS05G16824-cb004) | thermal shift delta Tm (LOC_OS05G28520-cb001) | thermal shift delta Tm (LOC_OS05G30820-cb001) | thermal shift delta Tm (LOC_OS05G43570-cb004) | thermal shift delta Tm (LOC_OS06G16330-cb003) | thermal shift delta Tm (LOC_OS06G22820-cb001) | thermal shift delta Tm (LOC_OS07G06570-cb004) | thermal shift delta Tm (LOC_OS07G07230-cb001) |
| --- | --- | --- | --- | --- | --- | --- | --- | --- | --- | --- | --- | --- | --- | --- | --- | --- | --- | --- | --- | --- |
| Cc1cn(-c2cc(NC(=O)c3ccc(C)c(Nc4nccc(-c5cccnc5)n4)c3)cc(C(F)(F)F)c2)cn1 [Nilotinib (AMN-107)] | 0.19 °C | 0.17 °C | 0.37 °C | 0.05 °C | 0.02 °C | 0.23 °C | 0.16 °C | -0.37 °C | 0.3 °C | 0.57 °C | -0.2 °C | -0.28 °C | -8.56 °C | 0.53 °C | 0.44 °C | 0.26 °C | -0.09 °C | 0.72 °C | 0.96 °C | 0.47 °C |
| CCS(=O)(=O)c1cccc(-c2cc(C(=O)NC3CCN(C)CC3)c(C)c3[nH]c4ncc(C)cc4c23)c1 | 5.63 °C | 2.03 °C | -0.02 °C | 6.67 °C | 3.82 °C | 3.53 °C | 5.67 °C | 6.23 °C | 3.14 °C | 0.65 °C | 2.61 °C | 13.6 °C | 10.6 °C | 2.38 °C | 3.26 °C | 0.4 °C | 8.47 °C | -0.41 °C | 0.61 °C | 0.94 °C |
| O=C1Nc2ccc(I)cc2/C1=C/c1cc(Br)c(O)c(Br)c1 | 0 °C | 1.04 °C | 0.81 °C | 6.08 °C | 2.06 °C | 1.49 °C | 4.01 °C | 1.76 °C | -0.73 °C | 0.75 °C | -0.66 °C | 7.59 °C | -3.03 °C | 2.07 °C | 1.54 °C | 0.73 °C | 1.63 °C | 0.94 °C | 1.22 °C | 1.47 °C |
| COc1cc(N2CCC(N)CC2)ccc1Nc1ncc(Cl)c(-c2c[nH]c3ccccc23)n1 | 2.46 °C | 1.23 °C | 0.85 °C | 14.1 °C | 5.3 °C | 8.66 °C | 6.42 °C | 3.73 °C | 4.68 °C | 1.54 °C | 4.46 °C | 13.4 °C | 8.24 °C | 1.74 °C | 2.33 °C | 1.06 °C | 10.4 °C | 0.85 °C | 2.26 °C | 1.14 °C |
| CC(C)(C)c1cc(NC(=O)Nc2ccc(-c3cn4c(n3)sc3cc(OCCN5CCOCC5)ccc34)cc2)no1 [Quizartinib (AC220)] | -0.83 °C | 0.02 °C | -0.02 °C | 0.08 °C | 0.09 °C | -0.11 °C | 0.82 °C | 0.41 °C | 0.67 °C | 0.81 °C | 0.97 °C | 1.54 °C | -1.62 °C | 0.28 °C | 0.82 °C | 0.27 °C | 0 °C | 0.73 °C | 1.04 °C | 0.45 °C |
| Cc1cnc(Nc2ccc(OCCN3CCCC3)cc2)nc1Nc1cccc(S(=O)(=O)NC(C)(C)C)c1 | 2.37 °C | 0.89 °C | 0.72 °C | 3.03 °C | 1.33 °C | 1.51 °C | 3.13 °C | 3.12 °C | 1.88 °C | 0.68 °C | 1.75 °C | 8.73 °C | 6.93 °C | 0.76 °C | 0.92 °C | 0.64 °C | 4.38 °C | 0.29 °C | 0.27 °C | 0.07 °C |
| CC(C)(C)c1nc(-c2ccc(NC(=O)Nc3cccc(C(F)(F)F)c3)c3ccccc23)c2c(N)nccn12 [kira6] | 2.31 °C | 9.87 °C | 0.01 °C | 2.25 °C | 7.11 °C | 0.7 °C | 4.91 °C | 3.47 °C | 1.58 °C | -0.01 °C | 1.93 °C | 6.62 °C | 9.24 °C | 0.74 °C | 0.66 °C | 3.12 °C | 4.28 °C | 0.73 °C | 0.73 °C | 0.14 °C |
| CC(C)c1cnn2c(NCc3ccccc3-n3cccn3)nc(OC3CCCNC3)nc12 (stereo not given) | 0.32 °C | -0.14 °C | 0.32 °C | 0.22 °C | 0.11 °C | 0.09 °C | 0.5 °C | 0.48 °C | 1.13 °C | 0.57 °C | 0.19 °C | 0.48 °C | 1.46 °C | 0.66 °C | 0.31 °C | 0.57 °C | 0.17 °C | 1.22 °C | 0.4 °C | -0.33 °C |
| CC(C)n1nc(-c2cc3cc(O)ccc3[nH]2)c2c(N)ncnc21 [Torkinib (PP242)] | 1.42 °C | 0.85 °C | 0.29 °C | 2.95 °C | 0.64 °C | 0.48 °C | 0.71 °C | 5.09 °C | 1.25 °C | 0.2 °C | 0.41 °C | 5.09 °C | -3.24 °C | 0.21 °C | 0.67 °C | 0.33 °C | 1.93 °C | 0.42 °C | 0.62 °C | 0.14 °C |
| C[C@@]1(C(=O)Nc2ccc(F)nc2)CCCN1c1nc(Nc2cc(C3CC3)n[nH]2)c2cccn2n1 | -1.4 °C | 2.49 °C | 0.25 °C | 0.55 °C | 0.21 °C | -0.6 °C | 1.17 °C | 2.02 °C | 1.6 °C | 0.62 °C | 0.45 °C | 6.93 °C | 7.72 °C | 1.51 °C | 0.52 °C | 0.32 °C | 7.13 °C | -0.88 °C | 1.23 °C | 0.05 °C |
| CC1(C)CNc2cc(NC(=O)c3cccnc3NCc3ccncc3)ccc21 [Motesanib Diphosphate (AMG-706)] | -0.06 °C | 1.49 °C | 0.4 °C | -0.39 °C | 0.2 °C | -0.1 °C | 0.3 °C | 0.51 °C | 0.65 °C | 0.6 °C | -0.11 °C | 0.52 °C | -3.02 °C | 0.68 °C | 0.49 °C | 0.21 °C | -0.19 °C | 0.37 °C | 0.75 °C | 0.81 °C |
| NC1(Cc2ccc(Cl)cc2)CCN(c2ncnc3[nH]ccc23)CC1 | 0.79 °C | 0.26 °C | 0.46 °C | 1.47 °C | 0.26 °C | 0.97 °C | 0.62 °C | 0.68 °C | 0.64 °C | 0.33 °C | 0.12 °C | 2.2 °C | 0.61 °C | 0.49 °C | 0.66 °C | 0.72 °C | 0.73 °C | 0.61 °C | 0.47 °C | -0.27 °C |
